Experimental data as given in PubChem BioAssay (NCATS).
Inconclusive results are not listed. A number with no mark means an inactive call. Calls come from the whole dose curve; as a rule, active = well fitted activation curve with a large enough effect; inconclusive = small, poorly fitted or top-dose-only effect; inactive = flat fitted curve, though single readings scatter. *1 amine or outer side, *2 acyl side, *3 side chain or, on linkers, in order; H or OH if unused. Where a SMILES comes first, the peptide text is derived from it. [ ]: non-standard residue; d: D form. X13 = O=C(C(CC(O)CO)O[*:1])[*:2]; NMeV = CN[CH](C(=O)O)C(C)C; NMeA = CN[CH](C)C(=O)O; βAla = NCCC(=O)O

Experiment: Primary redox qHTS assay for identification of artifact compounds. (AID 1845223);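 note: 0% = DMSO and 100% = reference compound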
Settings: Amplex Red/HRP redox cycling with DTT, fluorescence; series mostly up to 53.8 µM; redox activity (% of DA3003): at the top concentration
Outline: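 Amplex Red (25 uM) and HRP (250 mU/mL) in HBSS, with compounds for 15 min, then 250 uM DTT for 30 min, room temperature, dark. Fluorescence 525/598 nm read; normalized to DMSO and 10 uM DA3003; Hill fit.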

| SMILES | redox activity (% of DA3003) |
| --- | --- |
| C=C(C(=O)O)[C@@H]1CC[C@@]2(C)CCC[C@@](C)(O)[C@@H]2C1 | -14.8% |
| OC[C@H]1O[C@@H](Oc2cc(O)cc(-c3cc4ccc(O[C@@H]5O[C@H](CO)[C@@H](O)[C@H](O)[C@H]5O)cc4o3)c2)[C@H](O)[C@@H](O)[C@@H]1O | -7.84% [at 25.6 µM] |
| COc1ccnc(CCc2nc3ncccc3[nH]2)c1 | -4.57% |
| Cc1oc2nc3c(c(NC(=O)CN4CCCC4=O)c2c1C)CCCC3 | -6.85% |
| C/C=C/C1OC2=C(C(=O)OC2(C)O)C(O)C1O (stereo not given) | -16% |
| O=C(Nc1ccn(Cc2c(F)cccc2C(F)(F)F)n1)c1c(F)cccc1F | -0.702% [at 11.5 µM] |
| COc1ccc(C(=O)NCc2cc(C(C)C)no2)cc1OC1CCN(C)CC1 | -0.621% |
| C=C1CC[C@H]2[C@@](C)(CCC(O)[C@@]2(C)CO)[C@@H]1/C=C/C(=C\C(=O)O)C(=O)O (stereo not given in full) | -10.2% |
| NC(=O)[C@H](Cc1ccccc1)NC(=O)[C@H](CCCN=C(N)N)NC(=O)C12CC3CC(CC(C3)C1)C2 | -2.26% [at 11.5 µM] |
| COc1cc(C(C)=O)ccc1O[C@@H]1O[C@H](CO)[C@@H](O)[C@H](O)[C@H]1O | -10.9% |
| CCCC(=O)Nc1cccc(NC(=O)c2ccccc2Br)c1 | -2.92% |
| Cc1occc(=O)c1O[C@@H]1O[C@H](COC(=O)CC(C)(O)CC(=O)O)[C@@H](O)[C@H](O)[C@H]1O (stereo not given in full) | -5.21% [at 25.6 µM] |
| Cc1cc(Cn2cnc3c2CC(C(=O)O)N(C(=O)C(c2ccccc2)c2ccccc2)C3)ccc1N(C)C (stereo not given) | 17.8% |
| CSCC[C@H](NC(=O)[C@H](CO)NC(=O)[C@H](CCC(=O)O)NC(C)=O)C(=O)N[C@H](C=O)CC(=O)O (Ac-ESMD-aldehyde) | -1.61% [at 11.5 µM] |
| CCC(=O)OCC(=O)[C@@]1(OC(=O)CC)[C@@H](C)C[C@H]2[C@@H]3CCC4=CC(=O)C=C[C@]4(C)[C@@]3(F)[C@@H](O)C[C@@]21C | 6.36% |
| C[C@@H]1O[C@@H](O[C@@H]2[C@@H](O)[C@H](O[C@H]3[C@H](O[C@H]4CC[C@@]5(C)C(CC[C@]6(C)C5CC=C5[C@@H]7CC(C)(C)CC[C@]7(C(=O)O[C@@H]7O[C@H](CO)[C@@H](O)[C@H](O)[C@H]7O)CC[C@]56C)C4(C)C)O[C@H](C(=O)O)[C@@H](O)[C@@H]3O)OC[C@H]2O)[C@H](O)[C@H](O)[C@H]1O (stereo not given in full) | -4.9% [at 11.5 µM] |
| COc1ccc(CCc2nc3cc(-c4c(C)noc4C)ccc3n2C[C@H](C)N2CCOCC2)cc1Cl | 5.71% |
| C=C1CCc2occ(C)c2[C@H]2[C@H]1[C@@]13O[C@@]1(C[C@@H](C)[C@H]3OC(C)=O)[C@H]1O[C@@]21C | 3.45% |
| CC(NC(=O)c1ccccc1N)C(=O)O (stereo not given) | -17.1% |
| CC1(C)COC(=O)[C@@H]1O[C@@H]1O[C@H](CO)[C@@H](O)[C@H](O)[C@H]1O | -0.743% |
| O=C(O)CCc1c(C(=O)O)[nH]c2cc(Cl)cc(Cl)c12 | -0.091% [at 25.6 µM] |
| CC1(C)CC[C@]2(C(=O)O)CC[C@]3(C)C(=CCC4[C@@]5(C)C[C@H](O)[C@H](O[C@@H]6O[C@H](CO)[C@@H](O)[C@H](O)[C@H]6O)[C@@](C)(CO)C5[C@H](O)C[C@]43C)[C@@H]2C1 (stereo not given in full) | 7.83% [at 25.6 µM] |
| CCC(C)C1NC(=O)C2CCCN2C(=O)C(CC(O)CO)OC(=O)CCNC(=O)C(C)N(C)C(=O)C(C(C)C)N(C)C1=O (stereo not given) (cyclo([X13]PI[NMeV][NMeA][βAla]); configuration not given here) | 0.625% [at 25.6 µM] |
| CC(C)C1NC(=O)CNC(=O)C2CCCN2C(=O)C(Cc2c[nH]c3ccccc23)NC(=O)CNC(=O)C(Cc2ccc(O)cc2)NC(=O)CNC1=O (stereo not given) (cyclo(GVGYGWP); configuration not given here) | 13.7% [at 25.6 µM] |
| CC1(C)CC[C@]2(C(=O)O)CC[C@]3(C)C(=CCC4[C@@]5(C)C[C@@H](O)[C@H](O)[C@](C)(CO)C5CC[C@]43C)[C@@H]2[C@@H]1O (stereo not given in full) | -9.37% [at 25.6 µM] |
